Drawing on PubChem BioAssay (NCI), this text covers growth for nine molecules.

This is part of a sample that, as a whole, favours compounds with a hit. Of some 83,000 tested, about 20% had one in any assay.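 Treatment: one concentration, 48 hours, 96-well format. Scoring: percent growth, with anything below 10 considered active.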 Unmarked numbers belong to inactive results. The source made the active and inactive calls.

Some test systems named below: NCI-H23 lung; NCI-H226 lung; NCI-H322M lung; HOP-62 NSCLC; NCI-H460 lung; 786-0 renal; DU-145 prostate; MDA-MB-231 breast; SF-268 CNS; SF-539 CNS; M14 melanoma; SNB-19 CNS; U251 CNS; SN12C renal; UO-31 renal; SK-OV-3 ovarian; MDA-MB-435 melanoma; SW-620 colon; HCT-116 colon; KM12 colon.
What all share (experiment): NCI-60 one-dose screen, 48 h (100 = growth as untreated, 0 = no growth, -100 = all killed)
What all share (details): 10 µM unless noted

In the case of `O=C(O)c1cccc(CCl)c1`, the growth is 108% with NCI-H23 lung; 104% with NCI-H226 lung; 107% with NCI-H322M lung; 108% in the assay on HOP-62 NSCLC; 103% with NCI-H460 lung; 101% in the assay with 786-0 renal. In addition, the growth is 108% in the assay on DU-145 prostate; 113% in the assay with MDA-MB-231 breast; 102% in the assay on SF-268 CNS; 94.3% with SF-539 CNS; 95.8% in the assay on M14 melanoma; 114% with SNB-19 CNS. Besides, the growth with U251 CNS is 96.7%; in the assay on SN12C renal it was 107%; in the assay on UO-31 renal, 90.3%; with SK-OV-3 ovarian, 99.7%; in the assay with MDA-MB-435 melanoma it was 104%; in the assay with SW-620 colon, 110%. Also, the growth in the assay with HCT-116 colon is 96.7%; in the assay with KM12 colon, 96.3%.
Take `OC1(c2ccc(Cl)cc2Cl)c2ccccc2C2=NCCN21` (configuration not stated): the growth in the assay with NCI-H23 lung was 88.5%; with NCI-H226 lung, 71.3%; in the assay with NCI-H322M lung, 98.6%; in the assay on HOP-62 NSCLC it was 78.7%; with NCI-H460 lung, 105%; with 786-0 renal, 87.9%. Besides, the growth in the assay on DU-145 prostate was 109%; with MDA-MB-231 breast, 85.2%; with SF-268 CNS, 103%; with SF-539 CNS, 102%; in the assay with M14 melanoma, 102%; in the assay with SNB-19 CNS, 101%. The growth with U251 CNS was 89.5%; in the assay with SN12C renal, 92.4%; in the assay on UO-31 renal it was 82.1%; with SK-OV-3 ovarian, 89.5%; in the assay with MDA-MB-435 melanoma, 98%; in the assay with SW-620 colon it was 92.7%. In addition, the growth in the assay on HCT-116 colon is 78.8%; in the assay with KM12 colon, 101%.
For the molecule `N#Cc1ncc(/N=C/c2ccc(N(CCCl)CCCl)cc2)s1`, the growth with NCI-H23 lung is 58.2%; in the assay on NCI-H226 lung, -19.1% (active); with NCI-H322M lung, 121%; with HOP-62 NSCLC it was 96.1%; in the assay with NCI-H460 lung, 22.7%; in the assay on 786-0 renal, 29%. The growth in the assay with DU-145 prostate was 49.2%; in the assay with MDA-MB-231 breast, 94.5%; in the assay with SF-268 CNS, 65.5%; in the assay with SF-539 CNS, 40.7%; with M14 melanoma, 86.8%; in the assay on SNB-19 CNS, 89%. In addition, the growth is 80.5% in the assay on U251 CNS; 55.9% with SN12C renal; 34.8% with UO-31 renal; 78.5% in the assay with SK-OV-3 ovarian; 87.8% in the assay with MDA-MB-435 melanoma; 79.4% in the assay on SW-620 colon. Also, the growth in the assay on HCT-116 colon is 71.6%; with KM12 colon, 95.3%.
For the molecule `Cc1cc([N+](=O)[O-])c(Cl)cc1NS(=O)(=O)c1ccccc1`, the growth is 76.5% in the assay on NCI-H23 lung; 64.7% with NCI-H226 lung; 85.4% in the assay with NCI-H322M lung; 90% with HOP-62 NSCLC; 73.2% with NCI-H460 lung; 60.1% in the assay on 786-0 renal. Further, the growth is 104% in the assay on DU-145 prostate; 108% in the assay with MDA-MB-231 breast; 90.3% with SF-268 CNS; 60.6% with SF-539 CNS; 62.9% with M14 melanoma; 79.1% in the assay with SNB-19 CNS. Also, the growth with U251 CNS was 80.9%; with SN12C renal, 78.1%; in the assay on UO-31 renal it was 63.8%; in the assay on SK-OV-3 ovarian, 96%; with MDA-MB-435 melanoma, 58.4%; in the assay with SW-620 colon it was 93.9%. The growth in the assay with HCT-116 colon was 87.3%; in the assay with KM12 colon, 80.8%.
As for `CCOC(=O)/C=C(\C)Nc1ccc(N/C(C)=C/C(=O)OCC)c2c1Oc1ccccc1O2`, the growth in the assay with NCI-H23 lung was 89.7%; in the assay on NCI-H226 lung, 93.2%; with NCI-H322M lung it was 110%; in the assay on HOP-62 NSCLC it was 117%; in the assay on NCI-H460 lung, 122%; in the assay with 786-0 renal, 88.2%. The growth is 110% in the assay on DU-145 prostate; 79% in the assay on MDA-MB-231 breast; 107% with SF-268 CNS; 105% with SF-539 CNS; 107% with M14 melanoma; 115% in the assay on SNB-19 CNS. The growth in the assay on U251 CNS is 99.2%; with SN12C renal, 96.8%; in the assay on SK-OV-3 ovarian, 107%; with MDA-MB-435 melanoma, 101%; with SW-620 colon, 99.4%; in the assay with HCT-116 colon it was 105%. In addition, the growth in the assay on KM12 colon is 97.6%.
As to `Nc1ncnc2c1c(C(=O)NO)cn2C1OC(CO)C(O)C1O` (configuration not stated), the growth in the assay on NCI-H23 lung was -4.58% (active); in the assay on NCI-H226 lung, 13.6%; with NCI-H322M lung, 3.28% (active); in the assay on HOP-62 NSCLC it was 5.73% (active); with NCI-H460 lung it was -21.6% (active); in the assay with 786-0 renal, 9.38% (active). Besides, the growth with DU-145 prostate was -32.1% (active); in the assay with MDA-MB-231 breast, -6.16% (active); with SF-268 CNS, -24.7% (active); in the assay with SF-539 CNS, -32.4% (active); with M14 melanoma it was -53.8% (active); in the assay with SNB-19 CNS, 11.9%. The growth in the assay with U251 CNS was 11.9%; in the assay with SN12C renal, -31.9% (active); in the assay on UO-31 renal it was -58.2% (active); in the assay with SK-OV-3 ovarian it was -18.2% (active); in the assay on MDA-MB-435 melanoma, -72% (active); with SW-620 colon it was -3.16% (active). For the same molecule, the growth in the assay with HCT-116 colon was 7.69% (active); with KM12 colon, -29.9% (active).
As to `O1[As]2O[As]3O[As]1O[As](O2)O3`, the growth in the assay on NCI-H23 lung is 6.46% (active); in the assay on NCI-H226 lung, 0.918% (active); with NCI-H322M lung, 38.2%; in the assay on HOP-62 NSCLC it was -41.6% (active); in the assay with NCI-H460 lung, 3.94% (active); in the assay with 786-0 renal it was 10.7%. For the same molecule, the growth in the assay with MDA-MB-231 breast was -22.8% (active); with SF-268 CNS, 5.42% (active); with SF-539 CNS, -4.27% (active); in the assay with M14 melanoma it was -24.2% (active); in the assay on SNB-19 CNS, -2.55% (active); in the assay on U251 CNS, -69.2% (active). Moreover, the growth was 4.31% (active) in the assay with SN12C renal; -7% (active) in the assay on UO-31 renal; 38% with SK-OV-3 ovarian; 14.1% in the assay on MDA-MB-435 melanoma; 4.74% (active) in the assay on SW-620 colon; -10.3% (active) with HCT-116 colon. Moreover, the growth in the assay with KM12 colon is 39%.
As for `ClCCN(CCCl)c1ccc(C=NCCc2c[nH]c3ccccc23)cc1`, the growth in the assay with NCI-H23 lung was 71.7%; in the assay on NCI-H226 lung it was -10.5% (active); in the assay on NCI-H322M lung it was 111%; in the assay with HOP-62 NSCLC, 73.1%; with NCI-H460 lung, 22.6%; in the assay on 786-0 renal, 63.4%. For the same molecule, the growth with DU-145 prostate is 56.2%; in the assay with MDA-MB-231 breast it was 98.8%; with SF-268 CNS it was 72.2%; with SF-539 CNS it was 71.8%; in the assay on M14 melanoma it was 91.6%; in the assay with SNB-19 CNS it was 89.8%. Also, the growth with U251 CNS was 72.6%; in the assay with SN12C renal, 62.7%; in the assay with UO-31 renal it was 60.6%; in the assay with SK-OV-3 ovarian, 81%; with MDA-MB-435 melanoma it was 110%; in the assay on SW-620 colon, 84.4%. Also, the growth with HCT-116 colon is 79%; in the assay on KM12 colon it was 101%.
For the molecule `CO[C@@H]([CH2][Hg][S]C#N)[C@@H]([CH2][Hg][S]C#N)OC`, the growth in the assay with NCI-H23 lung is 92.3%; in the assay on NCI-H226 lung, 106%; with NCI-H322M lung, 101%; with HOP-62 NSCLC it was 99.8%; in the assay with NCI-H460 lung it was 127%; in the assay on 786-0 renal, 120%. Also, the growth in the assay with DU-145 prostate is 99.2%; with MDA-MB-231 breast it was 96.1%; in the assay with SF-268 CNS it was 100%; in the assay on SF-539 CNS, 125%; in the assay with M14 melanoma it was 81.3%; with SNB-19 CNS it was 100%. For the same molecule, the growth was 98.2% with SN12C renal; 94.6% with UO-31 renal; 119% with SK-OV-3 ovarian; 98.7% with MDA-MB-435 melanoma; 22.3% with SW-620 colon; -100% (active) in the assay on HCT-116 colon. In the assay with KM12 colon, the growth is 107%.
